Data as given in PubChem BioAssay AID1159580 (chemical genetic matrix, 2015).
Screen size: about 5,500 compounds; about 2,000 (36%) were called active. Inconclusive results (about 18%) are left out. Rule as the data show it: active = normalized growth mostly below about 0.91 (no sharp cut-off); inconclusive = no clear call, values can overlap the other calls; inactive = mostly above about 0.92. Some of the results follow.

Assay: chemical genetic growth profiling, strain panel (AID 1159580);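 also: tested at 20 µM; growth read once vehicle control cultures reached saturation at 30 °C; 1 = growth at the plate median or of vehicle wells; lower values mean less growth of the strain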
Details: S. cerevisiae deletion strains, growth OD

Measured: normalized growth

OC(CCN1CCCCC1)(c1ccccc1)C1CC2C=CC1C2 (centres undefined)
inactive: locus YAL021C, strain ccr4, active compounds read low 1.01 | locus YAL026C, strain drs2, active compounds read low 1 | locus YAL030W, strain snc1, active compounds read low 1.02 | locus YBL061C, strain skt5, active compounds read low 1.02 | locus YBR009C, strain hhf1, active compounds read low 0.985 | locus YBR023C, strain chs3, active compounds read low 0.999 | locus YBR171W, strain sec66, active compounds read low 1 | locus YBR231C, strain swc5, active compounds read low 0.999 | locus YBR279W, strain paf1, active compounds read low 0.99 | locus YCL011C, strain gbp2, active compounds read low 1.01 | locus YCL016C, strain dcc1, active compounds read low 1.04 | locus YCL061C, strain MRC1, active compounds read low 0.996 | locus YCL069W, strain vba3, active compounds read low 0.977 | locus YCR088W, strain abp1, active compounds read low 1 | locus YDL005C, strain med2, active compounds read low 1 | locus YDL040C, strain nat1, active compounds read low 1 | locus YDR001C, strain nth1, active compounds read low 0.997 | locus YDR069C, strain doa4, active compounds read low 1.02 | locus YDR137W, strain rgp1, active compounds read low 1.01 | locus YDR159W, strain sac3, active compounds read low 0.992 | locus YDR195W, strain ref2 1.01 | locus YDR297W, strain sur2, active compounds read low 1 | locus YDR334W, strain swr1, active compounds read low 0.965 | locus YDR335W, strain msn5, active compounds read low 1 | locus YDR392W, strain spt3, active compounds read low 1.03 | locus YEL003W, strain gim4, active compounds read low 0.993 | locus YEL037C, strain rad23, active compounds read low 0.988 | locus YEL061C, strain CIN8 (second series), active compounds read low 0.983 | locus YER015W, strain faa2, active compounds read low 1 | locus YER016W, strain bim1, active compounds read low 1.03 | locus YER111C, strain swi4, active compounds read low 1 | locus YER155C, strain BEM2 (second series), active compounds read low 1.01 | locus YFR010W, strain ubp6, active compounds read low 0.966 | locus YGL167C, strain pmr1, active compounds read low 1 | locus YGL173C, strain kem1, active compounds read low 1.01 | locus YGL227W, strain vid30, active compounds read low 0.989 | locus YGL240W, strain doc1, active compounds read low 0.994 | locus YGL253W, strain hxk2, active compounds read low 1.01 | locus YHR013C, strain ard1, active compounds read low 1.03 | locus YHR027C, strain rpn1, active compounds read low 0.991 | locus YHR030C, strain SLT2, active compounds read low 0.977 | locus YHR079C, strain IRE1, active compounds read low 0.996 | locus YHR142W, strain chs7, active compounds read low 1 | locus YJL092W, strain hpr5, active compounds read low 1.01 | locus YJL095W, strain BCK1 (second series), active compounds read low 1 | locus YJL095W, strain BCK1, active compounds read low 0.996 | locus YJL115W, strain asf1, active compounds read low 0.984 | locus YJL129C, strain trk1, active compounds read low 0.987 | locus YJL154C, strain vps35, active compounds read low 0.987 | locus YJL164C, strain tpk1, active compounds read low 0.997 | locus YJL166W, strain qcr8, active compounds read low 0.982 | locus YJR066W, strain TOR1, active compounds read low 0.935 | locus YKL160W, strain elf1, active compounds read low 1.03 | locus YKR026C, strain gcn3, active compounds read low 0.987 | locus YKR091W, strain srl3, active compounds read low 1 | locus YLL001W, strain dnm1, active compounds read low 0.993 | locus YLL026W, active compounds read low 0.997 | locus YLL041C, strain sdh2, active compounds read low 1.03 | locus YLR027C, strain aat2, active compounds read low 1 | locus YLR113W, strain HOG1, active compounds read low 0.987 | locus YLR221C, strain rsa3, active compounds read low 0.993 | locus YLR258W, strain gsy2, active compounds read low 0.998 | locus YLR262C, strain YPT6 (second series), active compounds read low 0.984 | locus YLR320W, strain mms22, active compounds read low 0.979 | locus YLR342W, strain FKS1, active compounds read low 1.01 | locus YLR357W, strain rsc2, active compounds read low 0.995 | locus YLR370C, strain arc18, active compounds read low 1.01 | locus YLR384C, strain iki3, active compounds read low 1.01 | locus YML120C, strain ndi1, active compounds read low 0.981 | locus YMR058W, strain fet3, active compounds read low 1 | locus YMR125W, strain sto1, active compounds read low 0.985 | locus YMR129W, active compounds read low 1 | locus YMR205C, strain PFK2, active compounds read low 1.01 | locus YMR231W, strain pep5, active compounds read low 0.995 | locus YNL071W, strain lat1, active compounds read low 0.985 | locus YNL183C, strain NPR1, active compounds read low 0.951 | locus YNL209W, strain ssb2, active compounds read low 0.995 | locus YNL248C, strain rpa49, active compounds read low 1 | locus YNL322C, strain KRE1 (second series), active compounds read low 0.995 | locus YNR049C, strain mso1, active compounds read low 1.01 | locus YOR001W, strain rrp6, active compounds read low 0.949 | locus YOR070C, strain gyp1, active compounds read low 0.989 | locus YOR080W, strain dia2, active compounds read low 1 | locus YOR083W, strain WHI5, active compounds read low 1.03 | locus YOR106W, strain vam3, active compounds read low 0.995 | locus YOR231W, strain MKK1, active compounds read low 0.991 | locus YOR265W, strain rbl2, active compounds read low 1.01 | locus YOR270C, strain vph1, active compounds read low 0.929 | locus YOR290C, strain snf2, active compounds read low 1.06 | locus YPL051W, strain arl3, active compounds read low 1.01 | locus YPL078C, strain atp4, active compounds read low 1.02 | locus YPL106C, strain sse1, active compounds read low 1.05 | locus YPL240C, strain hsp82, active compounds read low 0.982 | locus YPL256C, strain CLN2, active compounds read low 0.978
